Test results published in PubChem BioAssay (EPA / NIEHS).
“And” between values parts separate entries of the source, which are not always exact repeats. Equal values may be shown once. Some compounds were tested as several samples or in several runs, with calls that do not always agree. The source made the active and inactive calls. The calls were made as follows: active = hit-call score of the fitted dose curve at least 0.9, where 1 is the maximum; inactive = score below 0.9.

Experiments:
[1] = read-out: Interleukin-1 alpha (IL1a), IL1A (gene 3552); test: BSK_KF3CT_IL1a: BioMAP Diversity Plus: KF3CT Assay for Interleukin-1 alpha (IL1a) Biomarker Activity (AID 2283070); settings: primary human keratinocytes with fibroblasts; actives raise or lower the signal
Procedure, shortened: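 Human keratinocyte plus foreskin fibroblast primary co-culture, sampled 24 h after chemical dosing. IL-1a measured by ELISA; responses fitted bidirectionally against DMSO baseline (negative control), so gain or loss of signal both count.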

[2] = read-out: TIMP metallopeptidase inhibitor 2 (TIMP2), TIMP2 (gene 7077); test: BSK_KF3CT_TIMP2: BioMAP Diversity Plus: KF3CT Assay for TIMP metallopeptidase inhibitor 2 (TIMP2) Biomarker Activity (AID 2283071); settings: primary human keratinocytes with fibroblasts; actives raise or lower the signal
Procedure, shortened: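 Cells: human keratinocytes co-cultured with foreskin fibroblasts. Treat with chemical, 24 h. Measure TIMP-2 by ELISA; fit curves bidirectionally vs DMSO baseline.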

[3] = read-out: Matrix Metallopeptidase 9 (MMP9), MMP9 (gene 4318); test: BSK_KF3CT_MMP9: BioMAP Diversity Plus: KF3CT Assay for Matrix Metallopeptidase 9 (MMP9) Biomarker Activity (AID 2283074); settings: primary human keratinocytes with fibroblasts; actives raise or lower the signal
Procedure, shortened: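 Keratinocyte plus foreskin fibroblast human primary skin co-culture was dosed with chemical and MMP-9 was quantified by ELISA 24 h later. Bidirectional curve fitting used DMSO as negative control and activity baseline.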

[4] = read-out: urokinase plasminogen activator (uPA), PLAU (gene 5328); test: BSK_KF3CT_uPA: BioMAP Diversity Plus: KF3CT Assay for urokinase plasminogen activator (uPA) Biomarker Activity (AID 2283075); settings: primary human keratinocytes with fibroblasts; actives raise or lower the signal
Procedure, shortened: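 Human keratinocyte plus foreskin fibroblast primary co-culture exposed to chemical for 24 h. uPA levels were quantified by ELISA, and activity was fitted bidirectionally against a DMSO negative-control baseline.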

[5] = read-out: E-selectin (Homo sapiens) (UniProt P16581); test: BSK_LPS_Eselectin: BioMAP Diversity Plus: LPS Assay for Eselectin Biomarker Activity (AID 2283077); settings: primary human HUVEC with PBMC; actives raise or lower the signal
Procedure, shortened: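 Signal of E-selectin, detected by ELISA, served as the endpoint; cells were umbilical vein endothelium with PBMC, read 24 h after treatment. DMSO defined baseline, and both increases and decreases were fitted.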

[6] = read-out: Interleukin-8 (IL8), CXCL8 (gene 3576); test: BSK_LPS_IL8: BioMAP Diversity Plus: LPS Assay for Interleukin-8 (IL8) Biomarker Activity (AID 2283078); settings: primary human HUVEC with PBMC; actives raise or lower the signal
Procedure, shortened: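 Endothelial cells and PBMC from human donors are co-cultured, treated with chemicals and LPS, then assayed for IL-8 by ELISA after 24 h. Parallel SRB staining (0.1% SRB after 10% TCA fixation, 560 nm) flags cytotoxicity.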

[7] = BSK_LPS_SRB: Viability Assessment in the BioMAP Diversity Plus: LPS Assay (AID 2283079); settings: primary human HUVEC with PBMC;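 also: total protein by sulforhodamine B absorbance as a cytotoxicity measure; measured one day after compound addition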
Procedure, shortened: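 Overt cytotoxicity was gauged by sulforhodamine B total-protein staining in a primary human vascular endothelial and mononuclear cell co-culture 24 h post-dosing. Activity was fitted in both directions relative to DMSO.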

[8] = read-out: Interleukin-1 alpha (IL1a), IL1A (gene 3552); test: BSK_LPS_IL1a: BioMAP Diversity Plus: LPS Assay for Interleukin-1 alpha (IL1a) Biomarker Activity (AID 2283080); settings: primary human HUVEC with PBMC; actives raise or lower the signal
Procedure, shortened: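 Measured: IL-1 alpha via ELISA at 24 h in LPS-activated human umbilical vein endothelium–PBMC co-culture. Baseline: DMSO, bidirectional fitting.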

[9] = read-out: Monocyte Chemoattractant Protein-1 (MCP1), CCL2 (gene 6347); test: BSK_LPS_MCP1: BioMAP Diversity Plus: LPS Assay for Monocyte Chemoattractant Protein-1 (MCP1) Biomarker Activity (AID 2283081); settings: primary human HUVEC with PBMC; actives raise or lower the signal;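 as to AC50: secreted MCP-1 protein quantified by ELISA in culture supernatant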
Procedure, shortened: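 LPS-stimulated HUVEC/PBMC co-culture; chemical, 24 h; MCP-1 by ELISA; bidirectional fit vs DMSO; cytotoxicity via SRB (0.1% stain, 10% TCA fix, 560 nm) in parallel wells.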

[10] = BSK_LPS_PGE2: BioMAP Diversity Plus: LPS Assay for Prostaglandin E2 (PGE2) Biomarker Activity (AID 2283082); settings: primary human HUVEC with PBMC; actives raise or lower the signal;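 as to AC50: secreted prostaglandin E2 measured by ELISA in LPS-stimulated co-culture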
Procedure, shortened: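 LPS-activated HUVEC/PBMC co-culture; cmpd dosed, 24 h; PGE2 by ELISA; bidirectional fit vs DMSO; SRB (0.1%, TCA-fixed, 560 nm) in parallel plates for overt cytotox.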

[11] = read-out: Macrophage colony-stimulating factor (MCSF), CSF1 (gene 1435); test: BSK_LPS_MCSF: BioMAP Diversity Plus: LPS Assay for Macrophage colony-stimulating factor (MCSF) Biomarker Activity (AID 2283083); settings: primary human HUVEC with PBMC; actives raise or lower the signal
Procedure, shortened: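 Compound is added to a human vascular primary co-culture of umbilical vein endothelium and blood mononuclear cells. After 24 h, M-CSF is quantified by ELISA. Signal changes are fitted in both directions against DMSO.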

[12] = read-out: Tissue Factor, F3 (gene 2152); test: BSK_LPS_TissueFactor: BioMAP Diversity Plus: LPS Assay for Tissue Factor Biomarker Activity (AID 2283084); settings: primary human HUVEC with PBMC; actives raise or lower the signal
Procedure, shortened: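 In this co-culture system of umbilical vein endothelium with PBMC, stimulated with LPS, cell-surface CD142 is detected by ELISA at 24 h. Endpoint values derive from bidirectional fitting, DMSO serving as baseline.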

[13] = read-out: Tumor necrosis factor (Homo sapiens) (UniProt P01375); test: BSK_LPS_TNFa: BioMAP Diversity Plus: LPS Assay for Tumour Necrosis Factor alpha (TNFa) Biomarker Activity (AID 2283085); settings: primary human HUVEC with PBMC; actives raise or lower the signal;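 as to AC50: TNFa protein level quantified by ELISA in the co-culture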
Procedure, shortened: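 Read-out is ELISA of TNFa in primary human endothelial cell–PBMC co-cultures at 24 h after compound. Activity in either direction was fitted against DMSO.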

[14] = read-out: Vascular cell adhesion molecule 1 (VCAM1), VCAM1 (gene 7412); test: BSK_LPS_VCAM1: BioMAP Diversity Plus: LPS Assay for Vascular cell adhesion molecule 1 (VCAM1) Biomarker Activity (AID 2283086); settings: primary human HUVEC with PBMC; actives raise or lower the signal
Procedure, shortened: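 HUVEC + PBMC co-culture, LPS system; compound 24 h; VCAM-1 by ELISA; bidirectional fit vs DMSO control; parallel SRB (0.1%, TCA-fixed, 560 nm) for cytotoxicity.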

CD38, CD38 (gene 952) = test: BSK_SAg_CD38: BioMAP Diversity Plus: SAg Assay for CD38 Biomarker Activity (AID 2283087); settings: primary human HUVEC with PBMC; actives raise or lower the signal
Procedure, shortened: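 Human HUVEC plus PBMC co-culture stimulated with superantigen; CD38 measured by ELISA 24 h after chemical dosing. Fluorescence read-out, bidirectional fit against DMSO; cytotoxicity tracked in parallel by SRB and Alamar Blue.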

CD40, CD40 (gene 958) [15] = test: BSK_SAg_CD40: BioMAP Diversity Plus: SAg Assay for CD40 Biomarker Activity (AID 2283088); settings: primary human HUVEC with PBMC; actives raise or lower the signal
Procedure, shortened: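 Fluorescence ELISA read-out of CD40 from umbilical vein endothelium plus peripheral blood mononuclear cells, sampled 24 h after dosing. Values come from bidirectional curve fitting with DMSO as baseline.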

CD69, CD69 (gene 969) = test: BSK_SAg_CD69: BioMAP Diversity Plus: SAg Assay for CD69 Biomarker Activity (AID 2283089); settings: primary human HUVEC with PBMC; actives raise or lower the signal;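 as to AC50: cell surface CD69 protein quantified by ELISA with fluorescence detection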
Procedure, shortened: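 HUVEC co-cultured with PBMC were dosed with chemical, and CD69 was measured by ELISA with fluorescence read-out 24 h later. Bidirectional curve fitting used DMSO as negative control and activity baseline.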

[16] = read-out: C-C motif chemokine 2 (Homo sapiens) (UniProt P13500); test: BSK_KF3CT_MCP1: BioMAP Diversity Plus: KF3CT Assay for Monocyte Chemoattractant Protein 1 (MCP1/CCL2) Biomarker Activity (AID 2283073); settings: primary human keratinocytes with fibroblasts; actives raise or lower the signal
Procedure, shortened: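 Keratinocytes and foreskin fibroblasts were co-cultured, dosed with chemical, and sampled 24 h later. MCP-1 was quantified by ELISA, and the endpoint was analyzed with bidirectional fitting using DMSO as negative control.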

CD40, CD40 (gene 958) [17] = test: BSK_LPS_CD40: BioMAP Diversity Plus: LPS Assay for CD40 Biomarker Activity (AID 2283076); settings: primary human HUVEC with PBMC; actives raise or lower the signal
Procedure, shortened: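 CD40 signal, measured by ELISA, is fitted in both directions relative to DMSO vehicle. The system is an LPS-driven human vascular primary co-culture of endothelial cells and PBMC, sampled 24 h after compound addition.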

[18] = read-out: Transforming growth factor beta 1 (TGFb1), TGFB1 (gene 7040); test: BSK_KF3CT_TGFb1: BioMAP Diversity Plus: KF3CT Assay for Transforming growth factor beta 1 (TGFb1) Biomarker Activity (AID 2283072); settings: primary human keratinocytes with fibroblasts; actives raise or lower the signal
Procedure, shortened: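 Primary human skin cells (keratinocytes, foreskin fibroblasts) were co-cultured, exposed to test chemical and sampled at 24 h. TGF-b1 levels were measured by ELISA and fitted bidirectionally relative to DMSO.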

Chain of E-selectin (Homo sapiens) (P16581 whole entry, looked up): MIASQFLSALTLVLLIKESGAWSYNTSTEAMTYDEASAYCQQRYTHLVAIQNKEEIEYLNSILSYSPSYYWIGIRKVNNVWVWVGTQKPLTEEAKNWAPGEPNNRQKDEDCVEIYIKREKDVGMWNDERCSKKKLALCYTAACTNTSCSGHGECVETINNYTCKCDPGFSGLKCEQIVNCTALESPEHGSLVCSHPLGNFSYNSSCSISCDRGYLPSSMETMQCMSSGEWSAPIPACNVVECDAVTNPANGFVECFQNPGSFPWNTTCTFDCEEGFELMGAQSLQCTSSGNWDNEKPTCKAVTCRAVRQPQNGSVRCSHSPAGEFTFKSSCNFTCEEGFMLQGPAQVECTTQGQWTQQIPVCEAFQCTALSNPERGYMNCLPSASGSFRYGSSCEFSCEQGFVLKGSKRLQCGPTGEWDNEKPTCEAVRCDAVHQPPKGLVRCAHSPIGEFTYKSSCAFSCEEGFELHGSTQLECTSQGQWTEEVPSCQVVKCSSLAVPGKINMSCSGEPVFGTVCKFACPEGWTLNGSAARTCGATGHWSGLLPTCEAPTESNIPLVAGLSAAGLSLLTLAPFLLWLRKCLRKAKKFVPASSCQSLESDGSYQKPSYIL
Chain of Tumor necrosis factor (Homo sapiens) (P01375 whole entry, looked up): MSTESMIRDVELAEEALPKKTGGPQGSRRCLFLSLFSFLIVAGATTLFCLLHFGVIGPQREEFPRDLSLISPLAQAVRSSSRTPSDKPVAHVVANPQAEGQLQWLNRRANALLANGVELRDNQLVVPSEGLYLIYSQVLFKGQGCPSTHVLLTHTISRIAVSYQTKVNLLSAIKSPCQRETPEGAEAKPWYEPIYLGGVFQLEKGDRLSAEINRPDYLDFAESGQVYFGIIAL

O=C(O)C(F)(OC(F)(F)C(F)(F)C(F)(F)F)C(F)(F)F (stereo unspecified)
outcome [1]: inactive | outcome [2]: inactive | outcome [3]: inactive | outcome [4]: inactive | outcome [5]: inactive | AC50 [6]: 18 µM (active) and 12.1 µM (active) | outcome [6]: inactive | outcome [7]: inactive | outcome [8]: inactive | outcome [9]: inactive | outcome [10]: inactive | outcome [11]: inactive | AC50 [12]: 1.41 µM (active) | outcome [12]: inactive | outcome [13]: inactive | outcome [14]: inactive | outcome (CD38, CD38 (gene 952)): inactive | outcome (CD40, CD40 (gene 958) [15]): inactive | outcome (CD69, CD69 (gene 969)): inactive

O=S(=O)(F)C(F)(F)C(F)(F)C(F)(F)C(F)(F)C(F)(F)C(F)(F)C(F)(F)C(F)(F)F
outcome [1]: inactive | outcome [2]: inactive | outcome [16]: inactive | outcome [3]: inactive | outcome [4]: inactive | outcome [5]: inactive | outcome [6]: inactive | outcome [7]: inactive | outcome [8]: inactive | outcome [9]: inactive | outcome [10]: inactive | outcome [11]: inactive | outcome [12]: inactive | outcome [13]: inactive | outcome [14]: inactive | outcome (CD40, CD40 (gene 958) [15]): inactive | outcome (CD69, CD69 (gene 969)): inactive

COC(=O)C(F)(F)C(F)(F)OC(F)(C(F)(F)F)C(F)(F)OC(F)=C(F)F (stereo unspecified)
outcome [1]: inactive | outcome [2]: inactive | outcome [3]: inactive | outcome [4]: inactive | outcome (CD40, CD40 (gene 958) [17]): inactive | outcome [5]: inactive | outcome [6]: inactive | outcome [7]: inactive | outcome [8]: inactive | outcome [9]: inactive | outcome [10]: inactive | outcome [11]: inactive | outcome [12]: inactive | outcome [13]: inactive | outcome [14]: inactive | outcome (CD40, CD40 (gene 958) [15]): inactive | outcome (CD69, CD69 (gene 969)): inactive

OCC(F)(F)OC(F)(F)C(F)(F)OC(F)(F)C(F)(F)OC(F)(F)CO
outcome [1]: inactive | outcome [2]: inactive | outcome [16]: inactive | outcome [3]: inactive | outcome [4]: inactive | outcome [5]: inactive | outcome [6]: inactive | AC50 [7]: 30 µM (active) | outcome [7]: inactive | outcome [8]: inactive | outcome [9]: inactive | outcome [10]: inactive | outcome [11]: inactive | outcome [12]: inactive | outcome [13]: inactive | outcome [14]: inactive | AC50 (CD40, CD40 (gene 958) [15]): 30 µM (active) | outcome (CD40, CD40 (gene 958) [15]): inactive | AC50 (CD69, CD69 (gene 969)): 12.9 µM (active) | outcome (CD69, CD69 (gene 969)): inactive

C=CC(=O)OCC(F)(F)C(F)F
outcome [1]: inactive | outcome [2]: inactive | outcome [3]: inactive | outcome [4]: inactive | AC50 (CD40, CD40 (gene 958) [17]): 24 µM (active) and 19.9 µM (active) | AC50 [5]: 45.9 µM (active) and 47.4 µM (active) | AC50 [6]: 49 µM (active) and 30 µM (active) | outcome [7]: inactive | AC50 [8]: 40 µM (active) and 35.4 µM (active) | AC50 [9]: 20.8 µM (active) | outcome [9]: inactive | AC50 [10]: 39.4 µM (active) and 31.6 µM (active) | AC50 [11]: 30 µM (active) | outcome [11]: inactive | outcome [12]: inactive | AC50 [13]: 54.6 µM (active) and 54 µM (active) | AC50 [14]: 38 µM (active) and 24.3 µM (active) | AC50 (CD38, CD38 (gene 952)): 24.2 µM (active) and 36.9 µM (active) | AC50 (CD40, CD40 (gene 958) [15]): 37.2 µM (active) and 35.3 µM (active) | AC50 (CD69, CD69 (gene 969)): 38.5 µM (active) and 30 µM (active)

Cc1c([N+](=O)[O-])cc2c(c1[N+](=O)[O-])C(C)(C)CC2(C)C
outcome [1]: inactive | outcome [2]: inactive | AC50 [18]: 3.06 µM (active) | outcome [3]: inactive | outcome [4]: inactive | outcome [5]: inactive | outcome [6]: inactive | outcome [7]: inactive | outcome [8]: inactive | outcome [9]: inactive | outcome [10]: inactive | outcome [11]: inactive | outcome [12]: inactive | outcome [13]: inactive | outcome [14]: inactive | outcome (CD38, CD38 (gene 952)): inactive | outcome (CD40, CD40 (gene 958) [15]): inactive | outcome (CD69, CD69 (gene 969)): inactive
